Test results: PubChem BioAssay (NCI)
About 83,000 compounds went through this panel and 20% of them were active in at least one assay; those are over-represented in the sample as a whole.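 The endpoint reported here, percent growth, reads 100 for growth as untreated, 0 for no net growth and -100 for all cells dead.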 Values without a mark were called inactive. Active and inactive are the calls of the source. The calls were made as follows: active = growth percent below 10; inactive = the rest.

Key:
Assay in all cases: NCI-60 one-dose screen, 48 h (100 = growth as untreated, 0 = no growth, -100 = all killed)
NCI-H23 lung = settings: 10 µM
HOP-92 NSCLC = settings: 10 µM
COLO 205 colon = settings: 10 µM
K-562 leukemia = settings: 10 µM
MDA-MB-231 breast = settings: 10 µM
RXF 393 renal = settings: 10 µM
LOX IMVI melanoma = settings: 10 µM
SK-MEL-28 melanoma = settings: 10 µM
UO-31 renal = settings: 10 µM
CCRF-CEM leukemia = settings: 10 µM
MOLT-4 leukemia = settings: 10 µM
SR leukemia = settings: 10 µM
HS 578T breast = settings: 10 µM
SW-620 colon = settings: 10 µM
NCI-H226 lung = settings: 10 µM
U251 CNS = settings: 10 µM
IGROV1 ovarian = settings: 10 µM
MDA-MB-468 breast = settings: 10 µM unless noted
SNB-19 CNS = settings: 10 µM
EKVX NSCLC = settings: 10 µM

Compound	growth (NCI-H23 lung)	growth (HOP-92 NSCLC)	growth (COLO 205 colon)	growth (K-562 leukemia)	growth (MDA-MB-231 breast)	growth (RXF 393 renal)	growth (LOX IMVI melanoma)	growth (SK-MEL-28 melanoma)	growth (UO-31 renal)	growth (CCRF-CEM leukemia)	growth (MOLT-4 leukemia)	growth (SR leukemia)	growth (HS 578T breast)	growth (SW-620 colon)	growth (NCI-H226 lung)	growth (U251 CNS)	growth (IGROV1 ovarian)	growth (MDA-MB-468 breast)	growth (SNB-19 CNS)	growth (EKVX NSCLC)
CC[C@]12C=CCN3CC[C@@]4(c5ccc(OC)cc5N(C)[C@H]4[C@@](O)(C(=O)OC)[C@@H]1OC(=O)CCC[P+](c1ccc(C)cc1)(c1ccc(C)cc1)c1ccc(C)cc1)[C@@H]32	-90.7% (active)	-83.2% (active)	-50.2% (active)	-13.4% (active)	-94.9% (active)	-82.8% (active)	-89.3% (active)	-96.6% (active)	-97.4% (active)	-67% (active)	-45.1% (active)	5.74% (active)	-60.3% (active)	-85.2% (active)	–	–	–	–	–	–
COc1ccc2cc([C@H](C)C(=O)[Se]CCC#N)ccc2c1	–	-82.1% (active)	-71% (active)	4.12% (active)	-59.9% (active)	-82.3% (active)	-66.6% (active)	-37.9% (active)	-71.2% (active)	7.91% (active)	5.75% (active)	0.13% (active)	-10.2% (active)	-22.9% (active)	-49.9% (active)	-95.3% (active)	-51.7% (active)	-56.6% (active)	–	–
COC(=O)c1ccc(-n2cc(CCCN(CCNc3ccnc4cc(Cl)ccc34)C(=O)CCC(=O)O[C@@H]3O[C@@H]4OC5(C)CC[C@H]6[C@H](C)CC[C@@H]([C@H]3C)[C@@]46OO5)nn2)cc1	40.4%	18.6%	–	5.64% (active)	62.8%	34.2%	8.12% (active)	–	19.6%	15.9%	-13.5% (active)	-10% (active)	49.6%	31.6%	–	53.3%	–	33.3%	63.7%	–
CCOP(=O)(CC(F)(F)C(F)(F)F)OCC	50.4%	-7.91% (active)	-68% (active)	5.12% (active)	51.1%	–	-64% (active)	–	25.1%	8.28% (active)	4% (active)	4.39% (active)	82.2%	-8.33% (active)	-23.5% (active)	–	60.2%	-59.3% (active)	–	89.5%
